Each structure is given as a SMILES string. Hit rate of the full screen: of about 73,000 compounds, about 2,500 (3.4%) were called active. Roughly 7% stayed inconclusive and do not appear here. The call rests on the fitted dose curve; in most records, active means well fitted inhibition curve with a large enough effect; inconclusive means small, poorly fitted or top-dose-only effect; inactive means no such curve, though single readings can be large or run the other way. The list comes from a sample in which actives are over-represented; it also holds similar structures and randomly drawn compounds. Where a call stands in place of a potency, no number is given.
Potency means the concentration at half of the fitted maximal effect.

The target in this experiment is 3-hydroxyacyl-CoA dehydrogenase type-2 (Homo sapiens) (UniProt Q99714). Put plainly: qHTS Assay for Inhibitors of HADH2 (Hydroxyacyl-Coenzyme A Dehydrogenase, Type II). Further: nearly all actives have a fitted effect of over 60% in size. Conditions: recombinant HADH2, NADH fluorescence, beta-hydroxybutyryl-CoA; series mostly up to 57.1 µM. The gist of the method: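 20 nM HADH2 + cpd, 15 min RT; add 1 mM NAD+/90 uM beta-hydroxybutyryl-CoA; kinetic fluorescence 360/450 nm, 4 min. Tris-HCl pH 9.0, 0.01% Tween-20.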
3-hydroxyacyl-CoA dehydrogenase type-2 (Homo sapiens), sequence (Q99714 whole entry, looked up): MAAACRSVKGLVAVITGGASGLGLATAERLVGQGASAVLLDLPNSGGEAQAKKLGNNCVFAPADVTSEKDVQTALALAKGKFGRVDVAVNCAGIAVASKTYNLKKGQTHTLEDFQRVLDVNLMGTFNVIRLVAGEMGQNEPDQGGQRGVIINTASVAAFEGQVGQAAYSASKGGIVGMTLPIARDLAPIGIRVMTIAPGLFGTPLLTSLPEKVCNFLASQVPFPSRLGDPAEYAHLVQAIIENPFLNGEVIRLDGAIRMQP
3-hydroxyacyl-CoA dehydrogenase type-2 (Homo sapiens), sequence (Q99714 whole entry, looked up): as above
In general terms: qHTS replaces the single test concentration by a dilution series.
For `Cc1nc2cnc(N3CCNCC3)nc2n(CCc2ccccc2)c1=O`, the Potency entry is “inactive”.

In the case of `O=S(=O)(O)c1ccc(O)c2ncccc12.O=S(=O)(O)c1ccc(O)c2ncccc12.[Zn]`, the activity change, negative = inhibition is -19.7% [at 11.4 µM] (inactive).

Take `COc1ccc(-c2n[nH]c(C)c2-c2ccc(OC)c(OC)c2)c(O)c1`: the Potency entry was “inactive”.

Regarding `Oc1c(Cl)cc(Cl)c(Cl)c1Cc1c(O)c(Cl)cc(Cl)c1Cl`, the Potency is 7.94 µM (active).

Regarding `CN(CCc1ccccn1)S(=O)(=O)c1ccc2c3c(cccc13)C(=O)N2`, the Potency was 31.6 µM (active).

For the compound `COCC(=O)N1CCC2(CCCN(c3ccccc3)C2)CC1`, the Potency entry was “inactive”.

On to `CN1CCN2c3ccccc3Cc3ccccc3[C@@H]2C1`, for which the Potency entry is “inactive”.

Consider `Oc1ccc(-c2csc(Nc3cccnc3)n2)cc1`, for which the Potency result is “inactive”.

Take `CCCCC/C=C/C=C/C=O`: the Potency result was “inactive”.

`CCn1c(=N)c(C(=O)NCCCOC)cc2c(=O)n3cccc(C)c3nc21`: the Potency was 3.98 µM (active).

Consider `O=C(CN1C(=O)CCS(=O)(=O)c2ccccc21)NCc1ccc(F)cc1`, for which the Potency entry is “inactive”.

Turning to `Cc1c(O)c(Br)c(C)c(O)c1Br` (tested in a mixture with another compound), the Potency was 0.398 µM (active).

Turning to `CO[C@H]1COC(=O)[C@H](Cc2ccccc2)NC(=O)C/C=C\[C@@H](C)[C@H](OC)COC(=O)C/C=C\[C@@H]1C`, the activity change, negative = inhibition is 2.71% [at 11.4 µM] (inactive).

Regarding `COc1ccc2nccc(C(=O)O)c2c1`, the activity change, negative = inhibition was 10.9% [at 25.6 µM] (inactive).

For the compound `O=C(Oc1ccc2c(c1)CN(Cc1ccccc1)CO2)c1ccccc1`, the activity change, negative = inhibition is -11.9% [at 11.4 µM] (inactive).

Consider `Cc1cc(C)c2c(n1)nn1c(-n3ccnc3)cc(C)nc21`, for which the Potency entry is “inactive”.

On to `CCS(=O)(=O)N(C)[C@@H]1c2cc(C#N)ccc2OC(C)(C)[C@H]1O`, for which the Potency entry was “inactive”.

`O=C(O)C1=CCCN(CCON=C(c2ccccc2)c2ccccc2)C1`: the Potency entry is “inactive”.

`Cc1csc(NC(=O)NC2(C(F)(F)F)Oc3ccccc3O2)n1`: the Potency was 2 µM (active).

Take `O=C(Cn1ccc(=O)[nH]c1=O)Nc1ccc(C(=O)O)c(O)c1`: the activity change, negative = inhibition is -10.7% [at 11.4 µM] (inactive).

With `CCN(Cc1ccncc1)C(=O)[C@@H](CO)c1ccccc1`, the Potency result is “inactive”.

Take `c1ccc(-c2cn3cccnc3n2)cc1`: the Potency was 12.6 µM (active).

Turning to `CC(N)=NCc1cccc(CN)c1`, the Potency result is “inactive”.

As to `CCc1cc(=O)oc2cc(C)cc(OC(C)C(=O)O)c12` (stereo unspecified), the Potency result is “inactive”.

Turning to `CCCC[C@H]1C(=O)N(c2ccccc2)N(c2ccc(O)cc2)C1=O`, the Potency entry is “inactive”.

Regarding `C/C(CCN1CCCCc2nc(C)c(C)cc21)=N\O[C@@H](C)c1cn([C@@H]2COC[C@@H]2O)nn1`, the activity change, negative = inhibition was -2.51% [at 11.4 µM] (inactive).

With `COc1ccc(-n2c(=O)c(C)nc3cnc(N4CCOCC4)nc32)cc1`, the Potency result is “inactive”.

Turning to `COC(=O)NC(c1ccccc1)[C@]1(C(C)=O)CCCC1=O` (stereo partly specified), the activity change, negative = inhibition is 4.66% [at 11.4 µM] (inactive).

With `Cc1cc(C(=O)O)ccc1[N+](=O)[O-]`, the Potency result is “inactive”.

As for `C=CC(=O)OCCOCCOCCOCCOC(=O)C=C`, the Potency result was “inactive”.

For the compound `O=C1NC(=O)[C@@](Cc2ccccc2)(c2cccnc2)N1`, the activity change, negative = inhibition was 1.4% [at 11.4 µM] (inactive).

The values above are taken from PubChem BioAssay AID886 (National Center for Advancing Translational Sciences (NCATS), 2007).
